An excerpt weighted towards active compounds, which were near 1.1% of everything screened.
SRC3 inh – SRC3 coactivator transcriptional activity inhibitors, primary screen, cell-based, luminescence. actives 0.17% (n = 360,000). HEK293 GAL4-SRC3 luciferase reporter. AID 588352, 2011. inhibition, % at 3.6 µM;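 active = inhibition above a per-campaign cutoff, the mean of all compounds plus 3 SD, cut at about 60% in these data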;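 also: 0% = DMSO-treated cells and 100% = gossypol-treated cells at 36 µM; higher means less SRC3-driven luciferase light from the GAL4 reporter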
NCOA1 inh – SRC1 coactivator transcriptional activity inhibitors, primary screen, cell-based, luminescence; inhibition, % at 3.6 µM; Nuclear receptor coactivator 1 (Homo sapiens), Q15788; HEK293 GAL4-SRC1 luciferase reporter; actives 0.12% (n = 360,000);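 active = inhibition above the campaign mean plus 3 SD, with each screening campaign given its own cutoff, cut at about 60% in these data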;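 also: 0% = DMSO treated cells and 100% = gossypol at 36 µM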
SRC2 inh – inhibition of GAL4-SRC2 driven luciferase reporter, primary screen, SRC2 inhibitor project, cell-based, luminescence; actives 0.17% (n = 370,000); inhibition, % at 9 µM; AID 651957, 2012; HEK293 GAL4-SRC2 luciferase reporter;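 active = inhibition above the mean inhibition of all tested compounds plus 3 SD, set per campaign, cut at about 52% in these data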;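 also: 0% = DMSO treated cells and 100% = cells given Gossypol at 36 µM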
NR5A2 inv ag – LRH-1 (NR5A2) inverse agonists, primary screen, cell-based, luminescence, HEK293T, StAR-luciferase reporter; AID 602396, 2012; Nuclear receptor subfamily 5 group A member 2 (Homo sapiens), O00482; inhibition, % at 3.6 µM; actives 0.13% (n = 360,000); LRH-1 transfected, 24 h;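 active = inhibition above the mean inhibition of all tested compounds plus 3 SD, cut at about 73% in these data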;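 also: 0% = DMSO wells and 100% = reporter-only cells lacking LRH-1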
GalR3 antag – GalR3 antagonists in HEK293 cells, primary screen, cell-based, fluorescence readout; Galanin receptor type 3 (Homo sapiens), O60755; HEK293 GalR3-CNG cAMP membrane potential fluorescence; galR3 body fused to GalR1 C-terminus; inhibition, % at 3 µM; actives 0.44% (n = 360,000);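 active = inhibition above the screen-wide average plus 3 SD, cut at about 13% in these data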;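 also: forskolin and galanin both at EC90 stimulate the cells; cAMP rise reported by CNG channel membrane potential dye signal; 0% = forskolin plus galanin with DMSO and 100% = forskolin alone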
Target sequence (O60755 1-299 limits assumed): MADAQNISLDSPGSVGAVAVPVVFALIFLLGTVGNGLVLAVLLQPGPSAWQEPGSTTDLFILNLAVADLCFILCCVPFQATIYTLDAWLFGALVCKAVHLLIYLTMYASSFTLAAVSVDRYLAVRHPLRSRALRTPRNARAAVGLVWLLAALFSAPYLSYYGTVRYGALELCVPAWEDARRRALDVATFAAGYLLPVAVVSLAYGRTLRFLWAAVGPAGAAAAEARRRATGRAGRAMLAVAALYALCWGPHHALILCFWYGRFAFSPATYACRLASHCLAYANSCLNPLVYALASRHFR
NR2F2 inh – NR2F2 transcriptional activity inhibitors, primary screen, cell-based, luciferase reporter, HEK293T, luminescence. HEK293T NGFI-A luciferase reporter. AID 686940, 2013. inhibition, % at 8.6 µM. COUP transcription factor 2 (Homo sapiens), P24468. actives 0.7% (n = 370,000);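 active = inhibition above a per-plate cutoff, mean inhibition of test wells between control levels plus 3 SD, cut at about 38% in these data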;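 also: cells cotransfected with COUP-TFII expression vector driving the NGFI-A reporter; 0% = median of COUP-TF2 test wells and 100% = reporter-only cells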
VP16 Luc counter – Gal4-VP16 luciferase reporter inhibitors, counter-screen for COUP-TFII antagonist project, cell-based, luminescence, HEK293; shares compounds with NR2F2 inh; inhibition, % at 8.5 µM; actives 25% (n = 2,500); in the data active = inhibition above about 13%
NR2F2 inh conf – NR2F2 transcriptional activity inhibitors, confirmation, cell-based, luciferase reporter, HEK293, triplicate | shares compounds with NR2F2 inh | inhibition, % at 8.5 µM | HEK293 NGFI-A luciferase reporter, luminescence | actives 45% (n = 2,500);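 active = mean inhibition over three repeats above a set limit taken from the earlier primary screen, cut at about 38% in these data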;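 also: 100% = cells given the luciferase reporter alone without the COUP-TF2 vector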
Numbers without * were called inactive; . = no result shown; ! = a repeat was not active.

SMILES	SRC3 inh	NCOA1 inh	SRC2 inh	NR5A2 inv ag	GalR3 antag	NR2F2 inh	VP16 Luc counter	NR2F2 inh conf
Cn1c(=O)c2c(nc(NCCCN3CCOCC3)n2Cc2ccc(Cl)c(Cl)c2)n(C)c1=O	.	.	-37	.	10	-12	.	.
COc1ccc(CN2C(C(=O)NCC(C)C)CSCCS2(=O)=O)cc1 (stereo unspecified)	.	.	18	.	.	-16	.	.
C=C1C(=O)OC2CC1C(OC(C)=O)CC(C)=CCCC(C)=CCCC2(C)O (stereo unspecified)	62*	33	44	46	-4	39*	30*	34
CSCCOC(=O)C1=C(C)NC(=O)NC1c1ccc2c(c1)OCO2 (stereo unspecified)	-14	8	-7	-6	-7	-5	.	.
COc1cc(/C=C2\COC/C(=C\c3ccc(O)c(OC)c3)C2=O)ccc1O	18	-13	-56	-16	-1	63*	13	19
CCCCN(c1ccccc1)c1ncnc(N)c1[N+](=O)[O-]	63*	61*	57*	24	-7	52*	15*	31
Clc1ccc([C@H]2OC[C@@]3(CNCCc4c[nH]c5ccccc45)CS[C@H](c4ccc(Cl)cc4)N23)cc1	.	.	-8	.	.	5	.	.
Cc1ccc(NC(=O)c2cc(-c3cc(Cl)ccc3C)n[nH]2)cc1NS(C)(=O)=O	5	22	7	30	9	50*	-6	41*
Cc1sc2nc(SCC(=O)c3ccc(O)c(O)c3)n(C)c(=O)c2c1C	.	.	-3	.	.	-6	.	.
CN(C)C(=O)c1cccc(-c2ccc3nncn3c2)c1	1	8	-16	18	-6	-6	.	.
Cc1sc2ncnc(NCC(C)(C)N3CCOCC3)c2c1C	10	3	18	29	12	43*	4	44*
CCCCCc1ccc(OCCCC[n+]2ccccc2)c(CCCCC)c1	45	-2	.	42	.	.	.	.
O=C1c2ccccc2-n2c1nc1ccccc1c2=O	25	-15	-27	47	-7	24	.	.
Cc1ccc(NC(=O)c2cnc(N3CCN(c4ccccn4)CC3)c3ccccc23)c(Br)c1	27	37	18	21	-4	38*	-6	39*
CCOc1ccc(CCNC(=O)c2ccc3[nH]ccc3c2)cc1OCC	.	.	.	.	.	41*	-12	13
CN(c1cccc(NC(=O)c2ccc(N(C)S(=O)(=O)c3ccccc3)cc2)c1)S(C)(=O)=O	23	21	12	28	-7	63*	-5	28
COc1ccc(/C=C2\CC/C(=C\c3ccc(OC)c(OC)c3)C2=O)cc1OC	51	45	65*	7	-4	51*	32*	50*
COc1ccc(S[C@]2(C(=O)N3CCN(c4ncccn4)CC3)CC(=O)N(C(=O)c3ccccc3)[C@@H]2c2ccc(OC)cc2)cc1	.	.	-4	.	.	7	.	.
O=C(c1ccc2c(c1)OCO2)N1CCC(Oc2cccnc2)CC1	.	.	12	.	.	6	.	.
Cc1cc(F)ccc1N1CCC(N2CCN(CCC(C)C)C(CCO)C2)CC1 (stereo unspecified)	21	2	28	12	-3	13	.	.
